These results are taken from PubChem BioAssay (NCATS).

The structures appear in SMILES notation. Where “and” joins values, the source holds several entries; their conditions need not be identical. Equal entries are not always repeated. A number with no mark means an inactive call. Results filed as inconclusive are left out. Calls of active or inactive are those of the source. Unless noted, the call rests on the fitted dose curve; in most records, active means well fitted curve in either direction with a large enough effect (not every such curve was filed as active); inconclusive means small, poorly fitted or top-dose-only effect, or another doubt; inactive means flat fitted curve, though single readings scatter.

Test [1] can be described thus: AP1 Signaling Pathway (AID 357).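 Further: ME-180 reporter cells stimulated with EGF at its EC50 level; on the % scale 0 is the no-effect control and ±100 the full control effect.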 The note with it: ME-180 AP-1-bla reporter, EGF-induced, beta-lactamase ratio, 5 h. The gist of the method:
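First, ME-180 AP-1-bla cells were cultured overnight at 37 °C in low-serum Opti-MEM. Next, titrated compounds with EC50 EGF were incubated 5 hours. Finally, CCF4 was added for 2.5 hours and the 460/530 nm ratio recorded.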

Test [2] in a line: NFAT Signaling Pathway (AID 444).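 Further: carbachol stimulus at about its EC50 of 1 µM final; on the % scale 0 is the no-effect control and ±100 the full control effect.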 The note with it: Jurkat NFAT-bla M1, carbachol, beta-lactamase ratio, 5 h. Put shortly:
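Read-out: CCF4 FRET ratio (460 nm/530 nm) after 1 h RT dye loading, used for %activity and AC50 from titration series. Cells: Jurkat NFAT-β-lactamase/M1 line, treated with compound plus 1 uM carbachol for 5 h, 37 °C.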

Test [3] in a line: Stat Signaling Pathway (AID 446).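 Further: ME-180 cervical cancer cells given 40 pM IL-6 alongside compound; SIE-controlled beta-lactamase reporter measured as 460/530 nm FRET emission ratio; on the % scale 0 is the no-effect control and ±100 the full control effect.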 The note with it: ME-180 (cervical carcinoma) SIE beta-lactamase reporter, IL-6 stimulated, 5 h. The gist of the method: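 Overnight-plated ME-180 cells bearing a STAT Inducible Element beta-lactamase reporter; 5 h co-exposure to compound and 40 pM IL-6; values normalized to 300 pM IL-6 and 125 nM JAK inhibitor controls.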
Test [4] deals with Glucocorticoid receptor (Homo sapiens) (UniProt P04150). Briefly: GR-GFP Redistribution (AID 450;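 active means compounds whose dose series gives a full or clear partial fitted curve of increased nuclear translocation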; further: potency means the concentration at half of the fitted maximal effect). As to conditions: U2OS GR-GFP nuclear translocation, laser cytometry, 2 h.
Test [5] has as its target Mitogen-activated protein kinase 10 (Mus musculus) (UniProt Q61831). Nature of the test: JNK3 AlphaScreen Assay (AID 530).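 Further: kinase came from lysate of stimulated human HepG2 cells; signal reports phosphorylation of biotinylated GST-cJun 1-79 at Ser73 with 10 µM ATP; on the % scale 0 is the no-effect control and ±100 the full control effect.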 The note with it: JNK3 lysate, c-Jun phosphorylation; series mostly up to 25.6 µM. Put shortly:
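qHTS titrations with 15 min compound pre-incubation before adding ATP (10 uM final). Read-out: AlphaScreen of Ser73-phosphorylated biotin-GST-cJun using HepG2 lysate JNK3 activated by IL-1β and TNFα.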
A general note: In Alpha technology, singlet oxygen from a donor bead excites a nearby acceptor bead.

In test [6] the target is Cytochrome P450 1A2 (Homo sapiens) (UniProt P05177). Nature of the test: p450-cyp1a2 (AID 410; calls by dose curve; further: potency means the concentration at half of the fitted maximal effect;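 on activity change, negative = inhibition: -100% = full effect of reference inhibitor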). As to conditions: recombinant CYP1A2, luciferin-ME demethylation, luminescence; series mostly up to 25.6 µM. Put shortly:
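O-Demethylation of luciferin 6' methyl ether by human CYP1A2 is monitored as luciferase luminescence. Substrate sits at Km (100uM); enzyme is 20nM. Values are scaled to 57 uM furafylline as maximal inhibition.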

The target of test [7] is Lysosomal acid glucosylceramidase (Homo sapiens) (UniProt P04062). Nature of the test: Glucocerebrosidase-p2 (AID 348; in the data active means potency below about 10 µM; further: potency means the concentration at half of the fitted maximal effect). The note with it: purified GBA, blue fluorogenic substrate, 40 min. The gist of the method: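 Normal human glucocerebrosidase (0.2 nM) with blue fluorogenic substrate (80 uM final) in citrate/phosphate pH 5.9 with 10mM sodium taurocholate, 0.01% tween-20; 40 min RT, NaOH/glycine stop; fluorescence Ex 365/Em 440; AC50 from a titration from 0.6 nM upwards.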
Sequence of Lysosomal acid glucosylceramidase (Homo sapiens) (P04062 whole entry, looked up): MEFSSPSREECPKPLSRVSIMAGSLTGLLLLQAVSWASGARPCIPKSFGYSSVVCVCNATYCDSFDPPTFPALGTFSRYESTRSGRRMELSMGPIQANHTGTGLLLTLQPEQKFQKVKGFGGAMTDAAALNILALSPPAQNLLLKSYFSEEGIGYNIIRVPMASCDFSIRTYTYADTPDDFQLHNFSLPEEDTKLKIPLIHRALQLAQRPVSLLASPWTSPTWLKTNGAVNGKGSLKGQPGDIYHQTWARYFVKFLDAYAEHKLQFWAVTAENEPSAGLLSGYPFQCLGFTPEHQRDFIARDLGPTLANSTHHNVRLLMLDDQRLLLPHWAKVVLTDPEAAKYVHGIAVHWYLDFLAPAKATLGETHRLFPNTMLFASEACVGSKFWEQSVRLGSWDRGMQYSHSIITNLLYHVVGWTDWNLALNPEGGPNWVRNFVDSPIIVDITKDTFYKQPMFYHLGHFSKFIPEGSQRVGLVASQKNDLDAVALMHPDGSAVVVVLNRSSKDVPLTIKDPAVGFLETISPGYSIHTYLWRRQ

Sequence of Cytochrome P450 1A2 (Homo sapiens) (P05177 whole entry, looked up): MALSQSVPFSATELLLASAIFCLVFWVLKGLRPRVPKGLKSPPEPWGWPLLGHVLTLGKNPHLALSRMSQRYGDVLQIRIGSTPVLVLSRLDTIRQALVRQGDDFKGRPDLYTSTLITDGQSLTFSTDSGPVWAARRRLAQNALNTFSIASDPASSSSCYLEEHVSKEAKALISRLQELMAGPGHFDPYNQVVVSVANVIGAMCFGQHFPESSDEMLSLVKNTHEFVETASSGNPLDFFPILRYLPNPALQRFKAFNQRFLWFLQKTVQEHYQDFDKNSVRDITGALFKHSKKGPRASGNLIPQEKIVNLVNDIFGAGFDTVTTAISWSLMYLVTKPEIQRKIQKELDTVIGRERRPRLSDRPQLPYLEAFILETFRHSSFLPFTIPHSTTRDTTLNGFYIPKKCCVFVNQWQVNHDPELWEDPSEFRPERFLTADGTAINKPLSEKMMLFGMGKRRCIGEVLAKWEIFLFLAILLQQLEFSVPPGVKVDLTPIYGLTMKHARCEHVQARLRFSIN
Sequence of Glucocorticoid receptor (Homo sapiens) (P04150 whole entry, looked up): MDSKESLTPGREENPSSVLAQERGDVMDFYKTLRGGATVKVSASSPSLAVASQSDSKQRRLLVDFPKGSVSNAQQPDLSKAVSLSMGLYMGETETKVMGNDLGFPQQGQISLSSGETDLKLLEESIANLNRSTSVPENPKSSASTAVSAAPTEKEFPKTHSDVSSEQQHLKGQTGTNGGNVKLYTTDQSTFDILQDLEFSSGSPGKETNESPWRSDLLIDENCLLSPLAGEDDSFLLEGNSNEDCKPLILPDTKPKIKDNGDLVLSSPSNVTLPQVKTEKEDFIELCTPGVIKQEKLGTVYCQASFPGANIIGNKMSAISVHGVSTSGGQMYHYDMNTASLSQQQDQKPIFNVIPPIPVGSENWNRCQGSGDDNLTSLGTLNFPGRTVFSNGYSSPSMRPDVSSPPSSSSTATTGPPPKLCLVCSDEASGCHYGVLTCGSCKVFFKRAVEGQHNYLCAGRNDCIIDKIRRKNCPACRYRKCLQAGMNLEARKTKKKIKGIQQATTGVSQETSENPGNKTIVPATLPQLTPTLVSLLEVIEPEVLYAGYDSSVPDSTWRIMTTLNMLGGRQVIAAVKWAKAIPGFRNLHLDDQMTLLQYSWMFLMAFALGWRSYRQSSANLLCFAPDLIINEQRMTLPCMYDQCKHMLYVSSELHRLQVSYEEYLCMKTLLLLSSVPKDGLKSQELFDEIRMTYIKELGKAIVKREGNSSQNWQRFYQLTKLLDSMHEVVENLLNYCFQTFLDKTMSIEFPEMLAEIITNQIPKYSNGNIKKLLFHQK

As for `C[N+]1(CCCCC[N+]2(C)CCCC2)CCCC1`, the activity change, negative = inhibition in test [1] (at 17.2 µM (top of the series)) is 5.75%; in test [1] (at 38 µM (top of the series)), 7.2%; in test [2] (at 17.2 µM (top of the series)) it was -12.7%; in test [2] (at 38 µM (top of the series)), -8.15%. Moreover, the activity, negative = inhibition in test [3] (at 17.2 µM (top of the series)) is 14.2%; in test [3] (at 38 µM (top of the series)), 0.841%. Further, the Potency in test [4] was > 46 µM and > 20.6 µM. In addition, the call in test [5] was inactive.
Regarding `Cc1c(N(C)CS(=O)(=O)O)c(=O)n(-c2ccccc2)n1C`, the values for the activity change, negative = inhibition in test [1] (at 17.2 µM (top of the series)) and in test [2] (at 17.2 µM (top of the series)) were 6.43% and -4.94%, respectively. Also, in test [6], the Potency entry is “inactive”. Moreover, the activity, negative = inhibition in test [3] (at 17.2 µM (top of the series)) was -1.51%. The Potency in test [4] was greater than 20.6 µM. Further, the compound was called inactive in test [5].
With `N[C@@H](Cc1cnc[nH]1)C(=O)O`, the activity change, negative = inhibition in test [1] (at 38 µM (top of the series)) is 2.79%; in test [2] (at 38 µM (top of the series)) it was -0.542%. Also, the Potency result in test [6] was “inactive”. Moreover, the activity, negative = inhibition in test [3] (at 38 µM (top of the series)) was 27.2%. Also, in test [4], the Potency is greater than 46 µM.
On to `O=C(COc1ccc(Cl)cc1)N1CCN(Cc2ccc3c(c2)OCO3)CC1`, for which the results for the activity change, negative = inhibition in test [1] (at 17.2 µM (top of the series)) and in test [2] (at 17.2 µM (top of the series)) were -14.6% and 15.3%, respectively. Besides, the Potency in test [6] is 5.01 µM (active). Further, in test [3] (at 17.2 µM (top of the series)), the activity, negative = inhibition is 1.26%. Moreover, in test [5], the outcome was inactive.
Take `CC(C)NC[C@@H](O)COc1cccc2ccccc12`: the activity change, negative = inhibition was 7.5% and 12.8% and 4.83% in test [1] (at 17.2 µM (top of the series)); 17.5% and 11.4% in test [1] (at 38 µM (top of the series)); 5.75% and 5.85% and -11.9% in test [2] (at 17.2 µM (top of the series)); 4.84% and 0.806% in test [2] (at 38 µM (top of the series)). Further, the activity, negative = inhibition in test [3] (at 17.2 µM (top of the series)) was -2.8% and 2.51% and -11.2%; in test [3] (at 38 µM (top of the series)), 8.52% and -21.7%. Moreover, the compound was called inactive in test [5].
As for `CCOC(=O)n1ccn(C)c1=S`, the values for the activity change, negative = inhibition in test [1] (at 17.2 µM (top of the series)) and in test [2] (at 17.2 µM (top of the series)) were 13.2% and -13.3%, respectively. Besides, the Potency in test [6] was 12.6 µM (active); in test [4], greater than 20.6 µM. Moreover, the activity, negative = inhibition in test [3] (at 17.2 µM (top of the series)) is 4.14%. The result in test [5] was inactive.
Turning to `Nc1nc2ncc(CNc3ccc(C(=O)N[C@@H](CCC(=O)O)C(=O)O)cc3)nc2c(=O)[nH]1`, the values for the activity change, negative = inhibition in test [1] (at 17.2 µM (top of the series)) and in test [2] (at 17.2 µM (top of the series)) were 0.033% and 2.08%, respectively. Besides, the Potency result in test [6] was “inactive”. In addition, the activity, negative = inhibition in test [3] (at 17.2 µM (top of the series)) was 1.24%. The Potency in test [4] is greater than 20.6 µM. Also, the compound was classed as inactive in test [5].
For the compound `Cc1cc(N)c2cc(NC(=O)Nc3ccc4nc(C)cc(N)c4c3)ccc2n1`, the Potency in test [7] was greater than 11.4 µM. Further, the activity change, negative = inhibition in test [1] (at 7.69 µM (top of the series)) was 14%; in test [2] (at 7.69 µM (top of the series)) it was -11.7%. Also, in test [6], the Potency entry is “inactive”. Also, the activity, negative = inhibition in test [3] (at 7.69 µM (top of the series)) is -4.38%. For the same compound, the outcome in test [5] was inactive.
Consider `COc1c2occc2c(OC)c2c(=O)cc(C)oc12`, for which the activity change, negative = inhibition was 4.61% and -2.27% in test [1] (at 17.2 µM (top of the series)); 4.03% and 8.21% in test [2] (at 17.2 µM (top of the series)). Moreover, the Potency in test [6] is 0.02 µM (active); in test [4], greater than 20.6 µM. Further, the activity, negative = inhibition in test [3] (at 17.2 µM (top of the series)) is 7.57% and -1.58%. In test [5], the result was inactive.
As to `CC(C)(C(=O)c1cccnc1)c1cccnc1`, the activity change, negative = inhibition in test [1] (at 17.2 µM (top of the series)) was 1.77%; in test [2] (at 17.2 µM (top of the series)), -2.38%. Further, the results for the Potency in test [6] and in test [4] were 12.6 µM (active) and greater than 20.6 µM, respectively. Moreover, the activity, negative = inhibition in test [3] (at 17.2 µM (top of the series)) is -5.5%. Moreover, the result in test [5] was inactive.
